The values that follow come from PubChem BioAssay.

Unmarked numbers belong to inactive results. No rule for the calls is given here.

The target of the assay is Pantothenate synthetase (Mycobacterium tuberculosis (strain ATCC 25618 / H37Rv)) (UniProt P9WIL5). Briefly: Coupled enzyme confirmation of inhibitors against recombinant Mtb PanC (AID 375).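 Also: 0% = full reaction with vehicle and 100% = no enzyme background.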 As to conditions: coupled enzyme assay; at 10 µM, hits give high values.
Pantothenate synthetase (Mycobacterium tuberculosis (strain ATCC 25618 / H37Rv)), sequence (P9WIL5 whole entry, looked up): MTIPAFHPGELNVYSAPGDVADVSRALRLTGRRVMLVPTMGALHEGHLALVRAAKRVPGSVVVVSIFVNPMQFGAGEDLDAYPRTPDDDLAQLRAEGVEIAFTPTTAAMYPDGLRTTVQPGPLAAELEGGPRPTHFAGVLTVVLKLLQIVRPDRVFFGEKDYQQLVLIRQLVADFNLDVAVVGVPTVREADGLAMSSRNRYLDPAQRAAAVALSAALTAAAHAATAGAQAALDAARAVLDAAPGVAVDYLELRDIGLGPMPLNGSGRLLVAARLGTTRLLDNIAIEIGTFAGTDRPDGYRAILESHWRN

With `COC(=O)c1ccccc1NC(=O)CC(NCc1ccccc1)C(=O)O` (stereo not drawn), the inhibition (in general, the share of the control response that was lost under treatment) was 0%.
Under `CC(NS(=O)(=O)c1ccc(OCC(=O)N2CCOCC2)c(Cl)c1)c1ccccc1` (stereo not drawn) stands 1%.
With `CCOC(=O)C(NC(C)=O)(NS(=O)(=O)c1ccccc1)C(F)(F)F` (stereo not drawn), the inhibition was 2%.
Consider `COC(=O)CN(c1ccc(C)c(Cl)c1)S(C)(=O)=O`, for which the inhibition was 0%.
Under `O=C(OCCCN1C(=O)c2ccccc2C1=O)c1ccco1` stands 2%.
Under `CN1C(=O)NC(NC(=O)C2CCCCC2)(C(F)(F)F)C1=O` (stereo not drawn) stands 0%.
Then `N#CCOc1nc(N2CCOCC2)nc(N2CCOCC2)n1`, with 0%; and `COc1ccc(NC(=O)c2cnc3n(c2=O)CCS3)cc1OC`, with 0%.
As to `O=C(CSc1nnnn1C1CCCC1)Nc1cccc(NC(=O)c2ccco2)c1`, the inhibition was 5%.
Consider `Cc1nc2ccccc2c2oc(C(=O)N3CCC(N4CCCCC4)CC3)cc12`, for which the inhibition is 0%.
Then `CN(c1ccccc1C(=O)N1CCN(c2cccc(Cl)c2)CC1)S(C)(=O)=O`, with 0%; and `Cc1cc(NC(=O)CSc2nc(C3CC3)nc3sc4c(c23)CCC(C)C4)no1` (stereo not drawn), with 6%; and `c1ccc2c(c1)nc(NC1CCCCC1)c1nncn12`, with 0%.
Then `CN(Cc1ccccc1)Cc1nc2c(c(=O)n(C)c(=O)n2C)n1Cc1ccc(Cl)cc1`, with 0%; and `CC(=O)N1c2c(cc(Br)cc2S(=O)(=O)N2CCN(c3ccccn3)CC2)CC1C` (stereo not drawn), with 0%; and `CC(=O)Nc1ccn(-c2ccccc2)n1`, with 2%.
Then `CCCn1c(=O)c2ccccc2n2c(SCCOc3ccccc3F)nnc12`, with 0%; and `CCCn1c2c(c(O)c(C(=O)NC)c1=O)CCCC2`, with 5%.
